The values that follow come from PubChem BioAssay (NCI).

SMILES strings stand for the structures. About 83,000 compounds went through this panel and 20% of them were active in at least one assay; those are over-represented in the sample as a whole.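 Interpretation: 100, growth as untreated; towards 0, rising growth inhibition; 0, no net growth; 0 to -100, cell death. Compounds scoring below 10 were considered active.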 Unmarked numbers belong to inactive results. Active and inactive are the calls of the source.

Holding throughout (assay): NCI-60 one-dose screen, 48 h (100 = growth as untreated, 0 = no growth, -100 = all killed)
Common to all, as to conditions: 10 µM

The test system of test [1] is NCI-H226 lung.
Test [2] relates to NCI-H322M lung.
Test [3] has as its system HOP-62 NSCLC.
Test [4] has as its system NCI-H460 lung.
Test [5] relates to NCI-H522 lung.
The subject of test [6] is A549/ATCC NSCLC.
The test system of test [7] is 786-0 renal.
Test [8] relates to COLO 205 colon.
The test system of test [9] is DU-145 prostate.

With `CCOC(=O)c1ccc(NC(=O)Nc2ncc(Cl)cc2Cl)cc1`, the growth in test [1] is 95.3%; in test [2], 99.3%; in [3] it was 104%; in test [4], 93.3%; in [5], -37.6% (active); in test [6], 40.7%. Further, the figures for the growth in test [7], in [8] and in test [9] were 92.9%, 130% and 111%, respectively.
For `COc1ccc(-c2nn(-c3cccc(NC(=O)c4cc(C(F)(F)F)cc(C(F)(F)F)c4)c3)cc2-c2ccncc2)cc1Cl`, the growth in test [1] was 78.3%; in [2], 73.1%; in [3] it was 88.1%; in test [4] it was 62.3%; in test [5], 14.8%; in test [6], 53.1%. In addition, the growth is 81.2% in test [7], 90.7% in [8] and 83.7% in test [9].
With `O=C1/C(=C\c2ccccc2)CN(C(=O)c2ccccc2F)C/C1=C\c1ccccc1`, the growth in [1] was 27.9%; in [2], 74.6%; in [3], 17.9%; in test [5] it was -3.31% (active); in [6] it was 53.3%; in test [7] it was -40.8% (active). Further, the growth in [8] was 14.6%; in [9], 7.15% (active).
As to `CCCCCCc1cc(N=Nc2ccc(S(=O)(=O)Nc3cc(C)nc(C)n3)cc2)c(O)cc1O`, the growth in [1] is 98%; in test [2], 93.5%; in test [3], 107%; in test [4], 110%; in [5], 90.1%; in [6], 106%. Moreover, the growth in test [7] is 102%; in [8] it was 103%; in [9], 114%.
`Clc1ccc(/C=C2\CCCC3=C2N=C2SC=NN2C3c2ccc(Cl)cc2)cc1` (stereo unspecified): the growth was 107% in [1]; 96.2% in test [2]; 112% in test [3]; 97.2% in test [4]; 106% in test [5]; 88.6% in test [6]. The growth in [7] was 103%; in [8], 113%; in test [9] it was 98.3%.
Regarding `N#CCCN1C/C(=C/c2ccccc2)C(=O)/C(=C/c2ccccc2)C1`, the growth in [1] is 69.8%; in test [2], 86%; in test [3], 59.5%; in test [4] it was 71%; in test [5] it was -51.6% (active); in test [6], 76.6%. Moreover, the growth in test [7] was 34.1%; in [8], 59.4%; in test [9] it was 35.2%.
In the case of `COc1ccc(Nc2ncnc3c2c(SC)nn3-c2ccccc2)cc1`, the growth was 85.5% in test [1]; 82.4% in test [2]; 96.7% in [3]; 99.4% in test [4]; 61.3% in [5]; 86% in test [6]. Besides, the growth in [7] was 93.9%; in [8], 111%; in test [9], 101%.
Consider `COc1ccc(-c2nn(-c3cccc(NC(=O)c4ccc5c(c4)OCCO5)c3)cc2-c2ccncc2)cc1Cl`, for which the growth was 47.6% in test [1]; 54.4% in test [2]; 30.9% in [3]; 9.42% (active) in test [4]; -32.2% (active) in test [5]; 18.7% in test [6]. Also, the growth in test [7] is 14.7%; in [8] it was -6.14% (active); in test [9] it was 39.8%.
Regarding `O=[N+]([O-])c1ccc(Oc2cc(Cl)c(Cl)cc2Cl)c(C(F)(F)F)c1`, the growth is 94.6% in [1]; 98.1% in test [2]; 95.3% in test [3]; 97.7% in test [4]; 87.1% in test [5]; 91.1% in test [6]. Further, the growth in [7] was 107%; in test [8], 122%; in test [9] it was 104%.
Turning to `FC(F)(F)c1ccc(-c2cnc(-n3cc(COCCN4CCCCC4)nn3)nc2NC2CCCCCC2)cc1`, the growth is 78.7% in test [1]; 54.4% in test [2]; 52.4% in test [3]; -68.3% (active) in [4]; -12.8% (active) in [5]; 10.6% in test [6]. The figures for the growth in test [7], in test [8] and in test [9] were 51.1%, -93.4% (active) and 57.7%, respectively.
For the molecule `Cc1cc(N(CCCNc2ccnc3cc(Cl)ccc23)Cc2ccc3c(c2)OCO3)nc(N2CCCCC2)n1`, the growth is 38.1% in test [1]; -5.02% (active) in test [2]; -45.1% (active) in test [3]; -30.8% (active) in [4]; -43.9% (active) in test [5]; -32.8% (active) in test [6]. The results for the growth in [7], in test [8] and in test [9] were -91.5% (active), -78.7% (active) and 11.1%, respectively.
For the molecule `Cc1ccc(NC(=O)Nc2nc3ccccc3s2)cc1NC(=O)Nc1nc2ccccc2s1`, the growth in test [1] was 90%; in test [2], 97.6%; in test [3] it was 88.3%; in test [4], 88.5%; in test [5] it was -33.8% (active); in [6] it was 42.5%. The growth was 97.1% in [7], 80.6% in test [8] and 107% in [9].
For `CCn1cc(C(=O)O)c(=O)c2cnc(N3CCCC3)nc21`, the growth in [1] is 94.5%; in [2] it was 97.3%; in test [3], 108%; in [4], 110%; in test [5] it was 101%; in test [6], 96.1%. The growth was 92.6% in [7], 111% in test [8] and 119% in [9].
